PBM binding z-score data for 40 sequences are collected here from the supplement of paper PMC6555819.

The test system of the experiment is VDR:RXRa (NR concentration 270 nM, RXRa partner concentration 90 nM). The experiment can be described thus: PBM binding z-score (relative to random genomic background probes); higher = stronger binding; sequences stand for … in GC…GCGATTGACAGCGTAGAATGAAGG
The method, then: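 Protein-binding microarray (Agilent 4x180K custom design, double-stranded 60-nt probes: 5' GC cap, 34-nt variable region, 24-nt constant primer region; full probe sequence given). Purified or IVT nuclear receptor:RXRα heterodimers (3:1 NR:RXRα, mostly 270:90 nM) or homodimers were incubated for 1 h in PBS with 2% milk and no ligand, then detected with Alexa488 antibodies. Fluorescence from o1-orientation probes (~5 replicates averaged) was converted to z-scores against 500 random hg19 background probes. Variable regions are seed direct-repeat (DR0–DR5) sites, all their single-nucleotide variants and half-site ablations.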
The sequence CGAATTAGGTCAAGGACAGTGAATCTCCGCACGC came in with a PBM binding z-score of 1.61.

In turn, TCTTGTAGATCAAGCAGGTTAAGACAGCCTGAGT had a PBM binding z-score of 0.279.

Sequence CCTCACGGGTCACTCCAGGTTATAGCATCGGAGT gave a PBM binding z-score of 4.07.

For CGTCCGAGGTCAGCAGGTCAGTGAAAGCGACGTG, the PBM binding z-score was 4.86.

Sequence CAAACTAGGTCACAGATGTCAAAGTCCGTGCGTA displayed a PBM binding z-score of 4.5.

Sequence ATACCAAGGTGATCCTGAGGTCGTTGATACTAAC showed a PBM binding z-score of 3.42.

On to CAGCCTAGGTCAGGGCCATTATAGGAGGAACGTT, for which the PBM binding z-score was found to be 0.399.

In turn, CCGAGTAGGTTATGGGGCACTCAGGCAACGGTGA showed a PBM binding z-score of -0.0808.

For CGAACTCGGTCATTGACAGGACAGTGAATAGTAA, the PBM binding z-score was determined as 0.452.

Sequence AGACTGAGGTTACCAAAGATCAGGGAAACGCTTG gave a PBM binding z-score of 1.13.

Consider ACAGACGGGTGAGTGAAGGTAACTCAGCTGGACG, for which the PBM binding z-score is -0.422.

With TCTTGTAGATCAACAGGAGGTTAAGAAGGATCGA, the PBM binding z-score turned out to be 0.575.

In turn, ACTATTAGTTGACTTAGGGCAACCGGTACGACGC had a PBM binding z-score of 1.16.

CCTACTGGGCCACGAAAGGTCATGGATTCAGTGA showed a PBM binding z-score of 4.1.

Sequence TCTTGTAGATCAAAAGTTAAGAAAGCCGAAGCCT displayed a PBM binding z-score of 0.386.

Turning to CAAACTAGGTCAAGAGGTCAACGTCCGCTTCCCG, the PBM binding z-score was 5.97.

TTACCAAGGTGCGCTGAGGTCGTTGATCCAACTC returned a PBM binding z-score of 4.07.

Turning to CAAACTAGATCACGAAAGGTCAAAGTCGAATGAC, the PBM binding z-score was 4.79.

Sequence TTACCAAGGTGAAGGTCGATGATCCCTCTGTAGA came in with a PBM binding z-score of 0.54.

Take GCAGATAGGTAATACAAGGTGAAAGTCCGATTGT: the PBM binding z-score worked out at 0.13.

CCAGACAGGTGAGAAGCTAACTCAGCCTCGATTA displayed a PBM binding z-score of -0.228.

In turn, CCTTACGGGTCACTGACGGGTTATAGCATTTGGA came in with a PBM binding z-score of 3.7.

The sequence TGACCAAGGTGAAAGGTCGTTGATGCACGCCTTG returned a PBM binding z-score of 2.96.

In turn, ATTTCTAGGTAACCAAGTTCAGTGAATGCCGAAC registered a PBM binding z-score of 4.22.

In turn, CCAGACAGGTGAGATGGTAACTCAGCCTCGATTA showed a PBM binding z-score of -0.293.

TCTGCTAGGTCAAAGATGGTCAGCTAATCTGCTA registered a PBM binding z-score of 1.68.

On to AGAACGAGGGCAATGAGTTGATAGCGCGGGTGGC, for which the PBM binding z-score stood at 5.04.

As for ACTTACGCGTCAACGAGGTTATAGCACGCGTATA, the PBM binding z-score was 3.57.

For CCGACTGGGCCAAGGTTACCATAACGCACAGCCA, the PBM binding z-score is -0.185.

TCTTGTAGATCAAAGGTTCAGAAAGCCGAAGCCT showed a PBM binding z-score of 1.47.

Turning to ATCTTTAGGTAAAGATAGTTCAGTGAATGCAAAT, the PBM binding z-score is 0.897.

The sequence GATACATGGTCAAGGCCAGAGTACGCGTATTGAT returned a PBM binding z-score of -0.256.

For the sequence TCTCGGAGGACACGAAGGTTAGAGCTTTCCAGAG, the PBM binding z-score amounted to 0.237.

TCATATAAGTAAATGCTAGGTGAAAGTCCGATCT yielded a PBM binding z-score of 0.889.

As for ATATGTAGGTTATCGGGTCAATCAGTTTGCGCAT, the PBM binding z-score came out at 5.29.

CCTTACGGGTCACGAGGTTTTAGCACGACGAGCG came in with a PBM binding z-score of 5.64.

For the sequence GCTAGTTGGTCAGTAAAAGGTCACACAACGGTCG, the PBM binding z-score is 4.19.

CCTGCTGGGCCAAAAAGGTCATTGATGCCGATAA registered a PBM binding z-score of 4.84.

As for CCTCCAAGGTCAAGGTCAGTGAAAGAGACTCGAA, the PBM binding z-score amounted to 4.69.

ACTCTGAGGACAAAGGTCAGAGCTACGCCAGTGA: the PBM binding z-score is 3.49.
